About 79,000 compounds went through this panel and 15% of them were active in at least one assay; those are over-represented in the sample as a whole. Active and inactive are the calls of the source. Cut-off read from the data, not from the text of the source: active = growth inhibition above about 70%; inactive = the rest.
How the values were obtained:
[1] = NCI Yeast Anticancer Drug Screen. Data for the rad52 strain (AID 147);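 note: 0% = growth of vehicle-treated control cultures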; conditions: S. cerevisiae rad52 mutant growth inhibition, stronger effect = higher value
How it was run: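 Inhibition of yeast growth, referenced to vehicle controls, was the measured output for a strain with defective DNA damage repair.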

[2] = NCI Yeast Anticancer Drug Screen. Data for the wt1 strain (AID 149);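 note: 0% = growth of vehicle-treated wt1 cultures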; conditions: S. cerevisiae wt1 strain (SPY 50644) growth inhibition, stronger effect = higher value
How it was run: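 Measured: growth of wt1 yeast under compound versus vehicle treatment, reported as inhibition.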

[3] = NCI Yeast Anticancer Drug Screen. Data for the rad50EPP+ strain (AID 151);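 note: 0% = growth of vehicle-treated control cultures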; conditions: S. cerevisiae rad50 mutant strain, stronger effect = higher value
How it was run: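 Genetically defined yeast (rad50EPP+, DNA damage repair alteration) is grown with compound, and inhibition of growth is expressed relative to vehicle-treated controls.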

[4] = NCI Yeast Anticancer Drug Screen. Data for the mgt1 strain (AID 153); conditions: S. cerevisiae mgt1 mutant growth inhibition, stronger effect = higher value
How it was run: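 In the mgt1 strain, test compounds were added and growth inhibition was determined relative to vehicle-treated controls.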

[5] = NCI Yeast Anticancer Drug Screen. Data for the rad50 strain (AID 155);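 note: 0% = growth of vehicle-only cultures of the same strain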; conditions: S. cerevisiae rad50 strain growth inhibition, stronger effect = higher value
How it was run: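 Growth of the mutant yeast was measured after compound exposure and referenced to vehicle-treated cultures.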

[6] = NCI Yeast Anticancer Drug Screen. Data for the mec2-1 strain (AID 157); conditions: S. cerevisiae mec2-1 strain, stronger effect = higher value
How it was run: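 Each compound was tested on mec2-1 yeast, a strain altered in DNA damage repair or cell cycle control. Growth inhibition is reported relative to vehicle.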

[7] = NCI Yeast Anticancer Drug Screen. Data for the rad14 strain (AID 159);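 note: 0% = growth of vehicle-treated control cultures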; conditions: S. cerevisiae rad14 strain growth inhibition, stronger effect = higher value
How it was run: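 Here, inhibition of yeast growth was measured after compound exposure, using a strain with a genetic defect in DNA damage repair and vehicle-treated cultures as the reference.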

[8] = NCI Yeast Anticancer Drug Screen. Data for the sgs1 mgt1 strain (AID 161);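 note: 0% = growth of cultures given vehicle only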; conditions: S. cerevisiae sgs1 mgt1 strain, stronger effect = higher value
How it was run: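 Mutant yeast exposed to compound; growth scored against vehicle-only wells.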

[9] = NCI Yeast Anticancer Drug Screen. Data for the CLN2oe strain (AID 163);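 note: 0% = growth of vehicle-only control cultures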; conditions: S. cerevisiae CLN2oe strain, stronger effect = higher value
How it was run: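 First, the altered yeast strain was treated with each compound; second, its growth was measured; finally, inhibition was derived by comparison with vehicle controls.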

[10] = NCI Yeast Anticancer Drug Screen. Data for the cln2 rad14 strain (AID 165);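 note: 0% = growth equal to vehicle treated cultures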; conditions: S. cerevisiae cln2 rad14 strain, stronger effect = higher value
How it was run: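 Test compounds were added to cln2 rad14 yeast cultures; inhibition of growth was then determined by comparison with vehicle treatment.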

[11] = NCI Yeast Anticancer Drug Screen. Data for the bub3 strain (AID 167); conditions: S. cerevisiae bub3 mutant strain, stronger effect = higher value
How it was run: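 Whole-cell yeast assay. The mutant strain was incubated with compounds, and growth inhibition was determined by comparison with vehicle-treated cells.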

[12] = NCI Yeast Anticancer Drug Screen. Data for the wt2 strain (AID 169);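 note: 0% = growth of vehicle-treated yeast cultures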; conditions: S. cerevisiae wt2 strain growth inhibition, stronger effect = higher value
How it was run: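 The panel's yeast strains carry defined changes in DNA repair or cell cycle genes. Each strain is grown with compound, and growth loss is scored relative to vehicle.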

[13] = NCI Yeast Anticancer Drug Screen. Data for the mlh1 strain (AID 171);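 note: 0% = growth of vehicle-treated control cultures of the same strain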; conditions: S. cerevisiae mlh1 strain growth inhibition, stronger effect = higher value
How it was run: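 Inhibition values reflect reduced yeast growth in the presence of compound, referenced to vehicle controls, using a strain chosen for its alteration in DNA repair or cell cycle control.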

[14] = NCI Yeast Anticancer Drug Screen. Data for the sgs1 strain (AID 173);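 note: 0% = growth of vehicle-only control cultures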; conditions: S. cerevisiae sgs1 mutant, stronger effect = higher value
How it was run: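 Vehicle-treated cultures served as reference for growth inhibition of a yeast strain altered in DNA damage repair or cell cycle control after compound exposure.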

[15] = NCI Yeast Anticancer Drug Screen. Data for the mlh1 rad18 strain (AID 175); conditions: S. cerevisiae mlh1 rad18 strain growth inhibition, stronger effect = higher value
How it was run: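 Inhibition values reflect reduced growth of mutant yeast versus vehicle-treated controls following compound exposure; the mutations affect DNA damage repair.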

[16] = NCI Yeast Anticancer Drug Screen. Data for the rad18 strain (AID 177); conditions: S. cerevisiae rad18 mutant growth inhibition, stronger effect = higher value
How it was run: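 Steps: expose repair-mutant yeast to compound; measure growth; express as inhibition relative to vehicle control.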

[17] = at 5.0 µM (retest, dose inferred, filed as 0.5)
[18] = at 50.0 µM (retest, dose inferred, filed as 5.0)

Measured: growth inhibition

O=C(NCCCCN(CCCNC(=O)C(F)(F)F)Cc1ccccc1)C(F)(F)F
active: [5]; [18] 90% | [6]; [18] 75%
inactive: [1]; at 1.2 µM 30% | [1]; at 3.7 µM 36% | [1]; at 11.0 µM 31% | [1]; at 33.0 µM 33% | [1]; at 100.0 µM 35% | [2]; at 1.2 µM 5% | [2]; at 3.7 µM 9% | [2]; at 11.0 µM 4% | [2]; at 33.0 µM 6% | [2]; at 100.0 µM -10% | [3]; at 1.2 µM 5% | [3]; at 3.7 µM -6% | [3]; at 11.0 µM 4% | [3]; at 33.0 µM -2% | [3]; at 100.0 µM -18% | [4]; at 1.2 µM 22% | [4]; at 3.7 µM 33% | [4]; at 11.0 µM 32% | [4]; at 33.0 µM 26% | [4]; at 100.0 µM 7% | [5]; at 1.2 µM 32% | [5]; at 3.7 µM 33% | [5]; [17] 39% | [5]; at 11.0 µM 40% | [5]; at 33.0 µM 33% | [5]; at 50.0 µM -5.5% | [5]; at 100.0 µM 27% | [6]; at 1.2 µM 14% | [6]; at 3.7 µM 11% | [6]; [17] 14% | [6]; at 11.0 µM 14% | [6]; at 33.0 µM 0% | [6]; at 50.0 µM -9.05% | [6]; at 100.0 µM -13% | [7]; at 1.2 µM 16% | [7]; at 3.7 µM 16% | [7]; at 11.0 µM 15% | [7]; at 33.0 µM 11% | [7]; at 100.0 µM -10% | [8]; [17] -19% | [8]; [18] -11% | [8]; at 50.0 µM -5.75% | [9]; at 1.2 µM 13% | [9]; at 3.7 µM 3% | [9]; at 11.0 µM 6% | [9]; at 33.0 µM 12% | [9]; at 100.0 µM -3% | [10]; [17] 14% | [10]; [18] 8% | [10]; at 50.0 µM 26.9% | [11]; at 1.2 µM 11% | [11]; at 3.7 µM 0% | [11]; [17] 7% | [11]; at 11.0 µM 0% | [11]; at 33.0 µM -7% | [11]; [18] 0% | [11]; at 50.0 µM -14% | [11]; at 100.0 µM 0% | [12]; at 1.2 µM -4% | [12]; at 3.7 µM -6% | [12]; at 11.0 µM 2% | [12]; at 33.0 µM -12% | [12]; at 100.0 µM -12% | [13]; at 1.2 µM 22% | [13]; at 3.7 µM 33% | [13]; at 11.0 µM 32% | [13]; at 33.0 µM 26% | [13]; at 100.0 µM 7% | [14]; at 1.2 µM 40% | [14]; at 3.7 µM 41% | [14]; at 11.0 µM 44% | [14]; at 33.0 µM 15% | [14]; at 100.0 µM 36% | [15]; [17] 19% | [15]; [18] 24% | [15]; at 50.0 µM -63% | [16]; at 1.2 µM 13% | [16]; at 3.7 µM 12% | [16]; at 11.0 µM 21% | [16]; at 33.0 µM 14% | [16]; at 100.0 µM -7%

From PubChem BioAssay (NCI)
